The results in this text go back to PubChem BioAssay AID720517 (National Center for Advancing Translational Sciences (NCATS), 2013).

SMILES strings stand for the structures. Records with an inconclusive call do not appear. A call without a number means that no potency is given here. Active and inactive are the calls of the source. The call rests on the fitted dose curve; in most records, active means well fitted activation curve with a large enough effect; inconclusive means small, poorly fitted or top-dose-only effect; inactive means flat fitted curve, though single readings scatter.
Potency means the concentration at half of the fitted maximal effect.

This assay is described as follows: qHTS for Inhibitors of Cell Surface uPA Generation: FP59 Counterscreen for Cherry-picked Compounds. Conditions: FP59 anthrax toxin cytotoxicity counterscreen, cells; series mostly up to 115 µM. On the technique in general: qHTS replaces the single test concentration by a dilution series.
On to `Cc1ccc(C)c(NC(=O)CCN2CCN(c3ccccc3F)CC2)c1`, for which the Potency entry is “inactive”. As for `O=C(NCc1ccco1)/C(=C\c1cccs1)NC(=O)c1ccccc1`, the entry is “inactive”.

Consider `O=C(CSc1nnnn1-c1cccc(F)c1)Nc1nc2ccccc2s1`, for which the Potency result was “inactive”.

As for `COc1ccc(NC(=O)CN2C(=O)CSc3ncccc32)cc1`, the Potency entry was “inactive”.

Take `COCCN(C(=O)c1ccccc1OC)c1nnc(C)s1`: the Potency result is “inactive”. As for `COc1ccc(OC)c(NC(=O)C2CCCN2C(=O)C2CCC(C)CC2)c1` (stereo not given), the Potency entry was “inactive”. To `CC(=O)N1CCN(C(=O)CSc2cc(C)c(Br)cc2C)CC1` belongs “inactive”; to `COC(=O)C1C(=O)c2c([nH]c(C(=O)OC3CCCCC3)c2C)CC1C` (stereo not given), “inactive”; to `CCCCCOC(=O)C1=C(C)NC(=O)NC1c1ccccc1` (stereo not given), “inactive”. Regarding `COc1ccc(CN2CCN(Cc3ccc(C(F)(F)F)cc3)CC2)cc1`, the Potency entry was “inactive”. As for `N#Cc1ccccc1Sc1ccccc1C(=O)Nc1ccc(Br)cc1`, the entry is “inactive”; as for `COc1ccc([C@H]2[C@H](C(=O)OC(C)(C)C)N3N=Cc4ccccc4C3C23C(=O)c2ccccc2C3=O)cc1OC` (stereo not given in full), “inactive”; as for `Cc1ccc(Nc2nc(Cl)c(C=O)s2)cc1`, “inactive”.

As to `O=C(CN(c1ccccc1F)S(=O)(=O)c1ccccc1)Nc1ccc2c(c1)OCCO2`, the Potency result is “inactive”. `Cc1ccc(S(=O)(=O)NCC(=O)OC(C)C(=O)NCc2ccc3c(c2)OCO3)cc1` (stereo not given): the Potency entry was “inactive”. As to `CC(C)C(=O)Nc1nnc(SCc2cccc(F)c2)s1`, the Potency entry was “inactive”. With `CCCN1CCN(CC(=O)Nc2nncs2)CC1`, the Potency result was “inactive”.

Take `COc1cc(C(=O)N/N=C(\Cc2ncc[nH]2)c2ccccc2)cc(OC)c1OC`: the Potency result was “inactive”. As for `Cc1ccc(C(=O)COc2cc(O)c3c(=O)cc(-c4ccccc4)oc3c2)cc1`, the entry is “inactive”. To `O=C(Nc1ccc(Cl)cc1)Nc1nnc(-c2ccncc2)s1` belongs “inactive”; to `Cc1ccc(S(=O)(=O)N2CCN(C(=O)c3n[nH]c(=O)c4ccccc34)CC2)cc1`, “inactive”. To `CN1CCN(C2=Nc3ccccc3Oc3ccc(Cl)cc32)CC1` belongs “inactive”; to `Cc1cccc(C(=O)NCC(=O)OCC(=O)NC2CCCCCCC2)c1`, “inactive”; to `O=[N+]([O-])c1cccc(-c2noc(-c3cccs3)n2)c1`, “inactive”. As to `COc1ccc(OC)c(S(=O)(=O)N2CCC(NC(=O)c3ccccc3)CC2)c1`, the Potency entry was “inactive”. As for `Cc1cccc(C(=O)Nc2cc(=O)n(C)c(=O)n2C)c1`, the entry is “inactive”; as for `C=CCNC(=S)NCC=C`, “inactive”. As for `CC(/C=C/C1(O)C(C)CC(O)CC1(C)C)OC1OC(CO)C(O)C(O)C1O` (stereo not given), the entry is “inactive”; as for `Cc1ccnc(N2CCN(C(=O)CSc3nc4ccccc4nc3N3CCC(C)CC3)CC2)c1`, 65.6 µM (active). To `CCS(=O)c1scc(-c2ccc(Cl)cc2)c1C#N` (stereo not given) belongs “inactive”; to `CC1=CC(C)C(C[N+]2(C)CCCCC2)C(C)C1` (stereo not given), “inactive”; to `CCCCNc1c(-c2ccc(-c3cccc(Cl)c3)cc2)nc2ccccn12`, “inactive”. As for `Cc1cccc(CCNC(=O)Cc2ccc(NC3=NC4CS(=O)(=O)CC4S3)cc2)c1` (stereo not given), the Potency result was “inactive”.

As to `Cc1ccc(/C=C/C(=O)O)cc1S(=O)(=O)N1CCc2ccccc21`, the Potency entry is “inactive”. In the case of `CCc1nccn1CCC(=O)N1CCc2c([nH]c3ccccc23)C1CC(C)C` (stereo not given), the Potency result was “inactive”. As for `Cc1cc(C)nc(NC(=O)CSc2nccc(C)n2)n1`, the entry is “inactive”; as for `O=[N+]([O-])c1ccc(SCc2ccncc2)nc1`, “inactive”; as for `COc1ccc(CNC(=O)C2(CC3CC(c4ccccc4)=NO3)CCNCC2)cc1` (stereo not given), “inactive”.

Turning to `O=C(/C=C/c1cccc(F)c1)Nc1cc(S(=O)(=O)N2CCOCC2)ccc1Cl`, the Potency entry was “inactive”. To `O=C1CCCc2ccccc2N1Cc1ccc(F)cc1` belongs “inactive”.
